# Assay results reported in the supplement of paper PMC3334620.
# The full ranking holds about 33,000 sequences; the median of “E-score (-0.5 to 0.5)” is about -8e-05, and the highest 2% start at about 0.23. The full list was thinned out, with the highest values kept by preference.
# Biological target: T1, Nrg2 (UniProt P38082)
# T1 sequence: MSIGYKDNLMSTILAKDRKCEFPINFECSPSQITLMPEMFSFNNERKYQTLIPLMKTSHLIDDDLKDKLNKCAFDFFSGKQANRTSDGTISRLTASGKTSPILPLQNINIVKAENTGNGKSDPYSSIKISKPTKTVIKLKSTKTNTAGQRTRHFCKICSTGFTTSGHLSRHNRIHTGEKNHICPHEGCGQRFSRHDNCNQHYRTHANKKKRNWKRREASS
# Experiment: PBM E-score (8-mer binding enrichment) (E-score (-0.5 to 0.5)); higher = stronger / more preferred TF binding
# Settings: protein concentration: 100 nM; construct: GST-full length
# Description: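 Universal 'all 10-mer' protein binding microarrays (Agilent AMADID 015681) probed with GST-tagged S. cerevisiae TFs (full-length or DBD) made by in vitro transcription/translation (PURExpress), about 100-200 nM. Bound TF was detected with fluorescent anti-GST. Each ungapped 8-mer (which stands for itself and its reverse complement) is scored by the PBM enrichment score (E-score), a modified Wilcoxon-Mann-Whitney statistic from -0.5 to +0.5, computed with the Universal PBM Analysis Suite. Scale: above 0.35 generally sequence-specific binding.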
row,Sequence,PBM E-score
1,GCTGCACC,-0.0621
2,GTCACGTA,-0.249
3,AATACCTA,0.144
4,AACCCTGA,0.385
5,GATCTTCA,0.0364
6,CTAGTCAC,-0.122
7,TACAAATA,0.0774
8,CTTTGGGA,-0.076
9,CCGGGCGA,-0.0266
10,ATGGTGGA,-0.0629
11,GCTATCTA,-0.0754
12,GCGCTACC,-0.139
13,ACTTTAAA,0.0738
14,TGTGAGAA,0.183
15,ATCAAAAT,-0.0176
16,ATTGCGTA,0.145
17,AGCGGTAG,-0.196
18,CGGGTCAG,0.023
19,AGACGCTA,-0.138
20,ATTAGTGG,0.15
21,AGCCGCCC,-0.0653
22,CCCAGGGA,0.124
23,TCCGGCCA,0.00685
24,AATCATAT,0.0761
25,ACCATCGC,0.139

row,Sequence,PBM E-score
1,TATATCGA,0.278
2,CCCGACCG,-0.0769
3,CGCGAAGA,0.12
4,AACCCCGG,0.0231
5,AACCTTAC,0.108
6,AGGTCCAA,-0.0549
7,ACACAGGC,0.0691
8,AGGGCCCC,0.0359
9,CCCGCCAC,0.269
10,ATTGCAAA,0.127
11,CCCTGTAA,0.294
12,ACATGCTC,0.00619
13,AGTCGCGA,0.226
14,GGGGACCC,0.143
15,ATCGATAC,0.133
16,AAGACTCA,-0.249
17,CAGAGTAC,-0.112
18,GAATAATC,0.185
19,AAAAGTCG,0.0204
20,CCGCCCCG,0.309
21,AATACAAG,0.296
22,CAGGCGCG,0.231
23,ACCCTTGA,0.242
24,AACGGCAC,-0.244
25,CAAGAACC,0.172

row,Sequence,PBM E-score
1,CTTTACTA,0.26
2,CATGGTTC,0.0101
3,GTGTAGAA,-0.191
4,GTTGGTCA,0.229
5,GCCGGATA,0.0712
6,TGACGGAA,-0.00402
7,AACTACAT,-0.038
8,ACTTCGGC,-0.0688
9,ATGAATGC,0.13
10,TATCCTGA,0.202
11,AAACAAAT,0.235
12,AATAAATA,0.246
13,GCCGCGCC,-0.0901
14,ACGGACGT,-0.169
15,ATGAATGA,0.0659
16,AATTCTAC,0.231
17,CGAAGACC,0.0649
18,TTGAACAA,-0.0525
19,CAGCGCCG,-0.09
20,TGGGCCCA,0.306
21,GAAGGGAC,0.159
22,AATCATTA,0.0429
23,CCGCTAAA,0.0162
24,GAATATTA,0.232
25,CGGACCTA,0.0604

row,Sequence,PBM E-score
1,CATAATTA,0.173
2,GCTCGAAC,0.191
3,ATAGTAAA,0.203
4,AGACAGTA,0.0173
5,TACCACAA,0.0795
6,GCCCTGCA,0.044
7,CGGGCTAC,-0.0936
8,ATCTCAAT,0.0327
9,CTATATAA,0.0499
10,AGGACCCG,0.0935
11,CGCACAAG,0.0299
12,CTGGCCTA,-0.0943
13,ACGCCCCA,0.179
14,AAGTCCGA,-0.0535
15,GCAGTGCA,-0.0476
16,CGCAACTA,0.244
17,AACAGGGA,0.176
18,GAGGCCGA,-0.0441
19,ACTAGTGG,0.123
20,CACAAGAG,0.14
21,AGTCAAGG,-0.174
22,AGTTTCAT,0.274
23,AATCAACA,0.239
24,AAGGAAAA,0.0535
25,ATATAGTC,0.196

row,Sequence,PBM E-score
1,CAGGACTG,-0.241
2,AGTCCAAC,0.0694
3,CCCCTGCG,-0.0622
4,TCGCAGAA,-0.114
5,AAAAACCA,0.112
6,ACTCATTA,0.268
7,ATACAAAT,0.173
8,ATCCCCAC,0.247
9,ACTCGCGC,0.0455
10,ATCAATTC,0.107
11,CGAGATAG,0.0116
12,AATATATT,0.341
13,CATATCGA,0.118
14,CTCTTGAA,-0.0353
15,CAAAGCGG,-0.0751
16,GGAACAAA,0.263
17,ACGAACCA,0.235
18,GACCCTGA,0.389
19,CGGGCCCC,0.119
20,CGCAGCTA,-0.0329
21,CCATGCAA,0.247
22,TCTGCAAA,-0.0511
23,CCAATACG,-0.165
24,CCGCGCGC,0.236
25,CTACTATC,0.247

row,Sequence,PBM E-score
1,AGCGCGGC,0.0579
2,AATACTAT,0.0268
3,CCGGCGAA,0.0927
4,GGTTTCGA,0.191
5,TGAGGACA,0.0644
6,CATGCTAG,-0.00401
7,CTTCAGCC,-0.229
8,AGGGACCT,0.382
9,CAGATATG,0.159
10,GACCAAGA,0.0552
11,CCCGCGGA,0.204
12,AGCCGACT,-0.111
13,ATGGGGTC,0.299
14,CTAAAAGA,-0.198
15,GATATACA,0.0803
16,AGGTGTAC,-0.145
17,AGCCTGTA,-0.126
18,AGTTGGCA,0.1
19,ATCAAAAA,0.237
20,CAAATGAC,0.0271
21,CAGATCAG,0.194
22,GAATTTGC,0.172
23,CAGAGCGC,-0.213
24,CCCTGGAA,0.0405
25,GAATACAA,0.107

row,Sequence,PBM E-score
1,ACTAGTAG,0.0854
2,ACATGGTA,-0.0687
3,ACAACGCG,0.12
4,AATATAAG,0.258
5,CCGCCTGA,-0.0981
6,ATAGATCG,0.0393
7,TAGCATGA,0.149
8,GCTGAAGA,-0.0685
9,ATAGTGAC,-0.0527
10,AAGTTTCA,0.149
11,CACGCGGA,0.234
12,AATTGCTG,0.257
13,GCGTGAGA,0.297
14,GCATGATA,0.0399
15,AAACTCCC,-0.0959
16,AACTGCAC,0.0736
17,GACAGCCC,-0.099
18,AGCCTCGA,-0.0885
19,GAATTCGC,0.141
20,CAATATAA,0.212
21,GGGGCCCC,0.267
22,CAGGTTAA,-0.0788
23,AATATGGA,0.0669
24,AATTAATG,0.182
25,ACTACTAA,-0.00741

row,Sequence,PBM E-score
1,AAAACTAA,0.234
2,AAGCAGTA,-0.0813
3,CGCTTGAG,-0.0135
4,AGGGTCTG,0.216
5,CGAGCGAC,-0.0894
6,AATATTCA,0.144
7,CAGGGGTC,0.302
8,GTCAGCAC,-0.0154
9,ACTAGTAA,0.036
10,ATGTCCCA,-0.0945
11,GACCCTCC,0.16
12,ACAAGATA,0.103
13,CGCTACTA,0.234
14,CGAGCTCG,0.241
15,AGGTCGGG,-0.142
16,CGACCCTA,0.109
17,AAACTGCG,-0.0689
18,CAGGCCTG,0.115
19,CACCTCTC,-0.0403
20,GTGCTGTA,-0.0149
21,CCTCTCTA,-0.294
22,CGGCGCGC,0.256
23,CGCCCGCC,0.085
24,CAGAGTCC,0.0801
25,ATTCATAG,0.155

row,Sequence,PBM E-score
1,CTGCGATC,0.0398
2,AAGGATTA,-0.0123
3,AGCATATC,0.0744
4,CATATATA,0.205
5,ATGACAAG,0.142
6,AGCGATCC,-0.129
7,CGACACCA,-0.124
8,ACTACTAC,0.0486
9,ATTTATCA,0.225
10,ACGGACCT,0.17
11,GCAACATA,0.0428
12,ATAGGGGG,-0.364
13,TAATTATA,0.319
14,CATCGCGA,0.127
15,ATACTCGA,0.0646
16,AACTTATA,0.145
17,CCAGGGTC,0.392
18,ACACAGGG,0.238
19,AAGCCCTC,-0.132
